Measurements reported in PubChem BioAssay AID1159580 (chemical genetic matrix, 2015).
Among all 5,500 compounds or so, about 2,000 (36%) were called active. Not shown: some 18% with an inconclusive outcome. No stated cut-off is given here; in the data, active means normalized growth mostly below about 0.91 (no sharp cut-off); inconclusive means no clear call, values can overlap the other calls; inactive means mostly above about 0.92. The list shows a part of the results.

Experiment: chemical genetic growth profiling, strain panel (AID 1159580);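 further: tested at 20 µM; growth read once vehicle control cultures reached saturation at 30 °C; 1 = growth at the plate median or of vehicle wells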
Settings: S. cerevisiae deletion strains, growth OD

Measured: normalized growth

O=C(O)CC1CCCc2ccccc2C1O (stereo unspecified)
inactive: locus YAL013W, strain DEP1, stronger effect = lower value 1.01 | locus YAL040C, strain CLN3, stronger effect = lower value 1.09 | locus YCL061C, strain MRC1 (second series), stronger effect = lower value 0.999 | locus YDR363W, strain ESC2, stronger effect = lower value 1.02 | locus YER002W, strain NOP16, stronger effect = lower value 1.01 | locus YMR263W, strain SAP30, stronger effect = lower value 0.997 | locus YNL153C, strain GIM3, stronger effect = lower value 1 | locus YNL175C, strain NOP13, stronger effect = lower value 1.01 | locus YNL197C, strain WHI3, stronger effect = lower value 1.01 | locus YNL224C, strain SQS1, stronger effect = lower value 1.01 | locus YOR083W, strain WHI5 (second series), stronger effect = lower value 1.02
